Screens deposited in PubChem BioAssay by National Center for Advancing Translational Sciences (NCATS).
The entries come from a sample that favours hits as a whole.
GBA mod: Glucocerebrosidase | Lysosomal acid glucosylceramidase (Homo sapiens), P04062 | AID 360, 2006 | Potency, µM | purified enzyme, resorufin glucoside fluorescence (screen aimed at inhibitors), 20 min | 48,000 compounds, 1.1% hits; in the data active means potency below about 15 µM; inconclusive means mostly about 16 µM to 33 µM;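 further: the screen sought inhibitors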
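Wild-type enzyme at 0.2 nM final in 50mM citric acid/KH2PO4, 10mM sodium taurocholate, 0.01% tween-20, pH 5.9, with resorufin beta-D-glucopyranoside at 30 uM final. Compounds titrated, 20 min at RT, red fluorescence read; AC50 from titration.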
Caspase-7 inhib: qHTS Assay for Allosteric/Competitive Inhibitors of Caspase-7; recombinant caspase-7, Ac-DEVD-AFC fluorescence rate; Potency, µM (highest dose often 57.5 µM), without a hit: at the top dose activity change, negative = inhibition, usual class: inhibitors; 75,000 compounds, 0.02% hits; AID 889, 2007; active means well fitted inhibition curve with a large enough effect in the main read-out, with a control signal flat, not every such curve was filed as active; inconclusive means small, poorly fitted or top-dose-only effect, or a change in a side signal; further: % of control where 0% means no effect
Caspase-1 inhib: qHTS Assay for Allosteric/Competitive Inhibitors of Caspase-1. Caspase-1 enzyme, Ac-WEHD-AFC fluorogenic rate. Potency, µM (top dose mostly 57.5 µM), for inactives: at the highest dose activity change, negative = inhibition, usual class: inhibitors. 75,000 compounds, 0.03% hits. AID 900, 2007; active means well fitted inhibition curve with a large enough effect; inconclusive means small, poorly fitted or top-dose-only effect;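 further: plate controls were vehicle for no effect and no substrate for full effect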
* marks the source's active call; other numbers are inactive results; i = inactive; ? = inconclusive; . = not tested or not shown; [ ] = dose if it differs, or a comment. Potency means the concentration at half of the fitted maximal effect.

SMILES | GBA mod | Caspase-7 inhib | Caspase-1 inhib
CCCOC(=O)C1[C@H]2C(=O)N(C(C)c3ccc(OC)cc3)C[C@]23C=C[C@H]1O3 (stereo partly specified) | 13* | -1% | 0%
CC1CCC(n2c(=S)[nH]c3ccccc3c2=O)CC1 (stereo unspecified) | . | -1% | -5%
O=c1c(-c2ccc(Cl)cc2)nc2cncnc2n1Cc1ccccc1Cl | . | -12% | -10%
O=c1cc(-c2ccc(O)c(O)c2)oc2ccccc12 | . | -8% | -1%
COc1cccc(NS(=O)(=O)c2ccc(Br)s2)c1 | 14* | -3% | -1%
ClCCCl | . | 1% | -4%
CC(=O)N1CCN(c2ccc(NCc3ccc(C)cc3)cc2)CC1 | 12* | 2% | -1%
O=C(O)c1cc2c(cc1S(=O)(=O)O)[C@H]1[C@@H]([C@H]3[C@H]2[C@@]2(Cl)C(Cl)=C(Cl)[C@]3(Cl)C2(Cl)Cl)[C@]2(Cl)C(Cl)=C(Cl)[C@@]1(Cl)C2(Cl)Cl | . | -3%[11.5 µM] | 2%[11.5 µM]
CCCn1c(C)nc2c(NC3CCN(Cc4ccccc4)C3)nc(C)nc21 (stereo unspecified) | . | -2% | -1%
N#CC1=C(N)N(c2ccccc2)C2=C(C(=O)CCC2)C1c1cccs1 (stereo unspecified) | 13* | -17% | -4%
Cc1ccc(-n2ncc3c(=O)n(CC#N)cnc32)cc1C | >77 | -1% | 0%
CCC(=O)Nc1ccc(C(=O)Cn2nc(C(=O)O)c3ccccc3c2=O)cc1 | 4.6* | -13% | -3%
CCc1nnc2c3cnn(-c4ccc(C)c(C)c4)c3ncn12 | 0.21* | 1% | 1%
CN1CCN(c2ncc3nc(CCc4ccccc4)c(=O)n(Cc4ccc(F)cc4)c3n2)CC1 | . | -28% | -8%
CCCn1cnc2c(c1=O)c1nc3ccccc3nc1n2CCc1ccccc1 | 7* | -3% | -4%
COC(=O)c1ccc(NC(=O)C2CCN(S(C)(=O)=O)CC2)cc1 | >77 | 2% | 1%
CC(=O)NCCNc1nc(-c2ccccc2C(F)(F)F)nc2ccccc12 | . | 1% | 2%
Oc1ccccc1C1=Nc2nc3ccccc3n2C(c2ccccc2)C1 (stereo unspecified) | 15* | -6% | -5%
COc1ccc(-n2c(SCC(=O)NCC3CCCO3)nc3n[nH]c(C)c3c2=N)cc1 (stereo unspecified) | >77 | -2% | 1%
O=C(c1cnccn1)N1CCC2(CCN(Cc3ccccc3)CC2)CC1 | . | -2% | -4%
CCc1nnc(NC(=O)c2ccc(COc3ccccc3)o2)s1 | i | 4% | -1%
CN(C(=O)C1CCN(S(=O)(=O)c2cccs2)CC1)C1CCCCC1 | 13* | 7% | ?
COCc1nnc(NC(=O)CCc2ccccc2)s1 | >77 | 0% | 1%
CCOc1ccc(NC(=O)c2ccncc2)cc1 | i | 0% | 0%
COc1cc(OC)c(C2CC(=O)N3CN(c4ccc(C)cc4)CSC3=C2C#N)cc1OC (stereo unspecified) | i | -12% | -14%
SMILES | GBA mod | Caspase-7 inhib | Caspase-1 inhib
CCC(=O)[C@]12O[C@@]3(C4C(=O)OCCC41)N(Cc1ccccc1)C(C)=C(C(=O)OC)C(c1ccccc1)N3C2=O (stereo partly specified) | . | 2%[11.5 µM] | -2%[11.5 µM]
Cc1cc(C(=O)CSc2nnc(Cc3ccccc3)o2)c(C)n1Cc1ccc2c(c1)OCO2 | 4* | -15% | -1%
O=C(Nc1nc(-c2ccc(S(=O)(=O)N3CCCCCC3)cc2)cs1)c1cccs1 | 14* | -2% | -3%
CCOC(=O)c1sc(N)c(C(=O)Nc2ccc(C)cc2C)c1C | . | -3% | -6%
CC(C)(C)c1ccc(S(=O)(=O)NCCc2ccncc2)cc1 | ? | 0% | 1%
COCc1nnc(NC(=O)c2ccc(NC(C)=O)cc2)s1 | 6.8* | -2% | 2%
COc1ccc(Nc2nc(N3CCCC3)nc3ccccc23)c(OC)c1 | 3.4* | 0% | -2%
Cc1ccc(N(CC(=O)Nc2ccc3c(c2)OCCO3)S(=O)(=O)c2c(C)noc2C)cc1 | ? | 1% | -1%
O=C1C2C3C=CC(C3)C2C(=O)N1CNc1ccc(O)cc1 (stereo unspecified) | 12* | -25% | ?
O=C(Nc1ccc(OC(=O)c2ccncc2)cc1)c1ccncc1 | 1.9* | -2% | 3%
CCCCC=O | . | 1% | 0%
N#Cc1cccc(NC(=O)N2CC[C@@]3(CCCN(C(=O)c4csnn4)C3)C2)c1 | . | 0% | -3%
ICCc1ccccc1 | . | -3% | ?
N#Cc1ccccc1NC(=O)c1ccccc1OCC(=O)Nc1ccc2c(c1)oc1ccccc12 | 11* | -1% | 0%
O=C(c1cnccn1)N1CCC2(CC1)CN(Cc1ccccc1)C2 | . | 0% | -2%
C#CCn1cnc2c(cnn2-c2ccc(C)c(C)c2)c1=O | 15* | 0% | 2%
CCCC(=O)Nc1ccc(C(=O)Nc2nnc(COC)s2)cc1 | 0.77* | 2% | 0%
CNCC[C@H](Oc1ccccc1C)c1ccccc1 | . | 3% | -2%
Cn1cccc1C(=O)N1CCC2(CC1)CCN(c1ccccn1)CC2 | . | -1% | -3%
Cc1cc(C2N=C(N)Nc3nc4ccccc4n32)c(C)n1-c1ccccc1Cl (stereo unspecified) | 13* | 0% | 1%
N#CC1=C(N)N(c2ccccc2C#N)C2=C(C(=O)CCC2)C1c1ccsc1 (stereo unspecified) | >77 | -7% | -4%
CCc1ccc(CCC(=O)O)nc1 | . | 3%[11.5 µM] | -1%[11.5 µM]
CCOC(=O)c1ccc2c(c1)nc(SCC(=O)N1CCCCC1)n2CC | >77 | -2% | -1%
CC1=C(/C=C/C(C)=C/C=C/C(C)=C\C=O)C(C)(C)CCC1 | . | -7% | -1%
CS(=O)(=O)N1CCC(C(=O)Nc2ccc(Oc3ccccc3)cc2)CC1 | 14* | -1% | -1%
SMILES | GBA mod | Caspase-7 inhib | Caspase-1 inhib
Oc1ccccc1Oc1ncc(Br)c(N2CCOCC2)n1 | >77 | 1% | 0%
CCOc1ccc(C2C=C(c3ccc(C)cc3)Nc3nnnn32)cc1 (stereo unspecified) | i | ? | .
CC(=O)N1CCC[C@@]2(CCN(Cc3nccs3)C2)C1 | . | -6% | -5%
CCc1ccc(CNc2ccc(N3CCN(C(C)=O)CC3)cc2)cc1 | 12* | 1% | 0%
COc1cccc2cc(C(=O)C3=C(O)C(=O)N(CCCN4CCOCC4)C3c3ccncc3)oc12 (stereo unspecified) | >77 | 2% | -2%
O=c1c2ccccc2[nH]c(=S)n1C1CCCCC1 | 14* | 0% | -1%
C[C@@H](C(=O)O)c1ccc(C[C@@H]2CCCC2=O)cc1 | . | 1% | -3%
CN(C)c1ccc(-c2cncnc2-n2ccnc2)cc1 | . | -1% | 0%
